Only a selection was taken, and hits are over-represented in it overall.
HT1080NT lethal: kills 2HG-producing HT-1080-NT fibrosarcoma cells; HT-1080-NT fibrosarcoma viability, CellTiter-Glo ATP luminescence, 48 h; Potency, µM (highest dose often 46.1 µM), inactives show at the top dose activity, negative = less viability, hits mostly cytotoxic; actives 1.6% (n = 360,000); AID 686970;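 note: NT is the 2HG producing partner of a matched IDH1 knockdown line; potency is the fitted concentration of half-maximal effect; 0% = DMSO-treated cells and -100% = media-only wells without cells; nearly all actives have a fitted effect of over 55% in size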
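Viability of the 2HG-overproducing fibrosarcoma line after 48 hours of compound exposure at 37 degrees C was determined by luminescence with CellTiter-Glo, and concentration-effect curves were then fitted and categorized.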
DT40 TDP1 no CPT: qHTS for Inhibitors of human tyrosyl-DNA phosphodiesterase 1 (TDP1): qHTS in cells in absence of CPT; DT40 Tdp1-/- hTDP1 cells, no CPT, ATP luminescence, 48 h; Potency, µM (titrated, usually from 46.2 µM), without a hit: at the top dose activity change, negative = growth inhibition, most hits filed as inhibitors; actives 15% (n = 420,000); note: potency is the fitted concentration of half-maximal effect; nearly all actives have a fitted effect of over 55% in size
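Chicken DT40 Tdp1-/- cells stably complemented with human TDP1 were seeded at 400 cells/well with DMSO in place of 20 nM camptothecin. After compound pinning, cells grew at least 48 hr at 37 °C; viability read by CellTiter-Glo luminescence.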
ALOX12 inh: inhibitors of human 12S-lipoxygenase ALOX12; P18054; purified 12hLO, xylenol orange hydroperoxide absorbance; Potency, µM (titrated, usually from 108 µM), inactives show at the top dose activity change, negative = inhibition, most hits filed as inhibitors; actives 1.1% (n = 580,000); note: potency is the fitted concentration of half-maximal effect
Target sequence (P18054 whole entry, looked up): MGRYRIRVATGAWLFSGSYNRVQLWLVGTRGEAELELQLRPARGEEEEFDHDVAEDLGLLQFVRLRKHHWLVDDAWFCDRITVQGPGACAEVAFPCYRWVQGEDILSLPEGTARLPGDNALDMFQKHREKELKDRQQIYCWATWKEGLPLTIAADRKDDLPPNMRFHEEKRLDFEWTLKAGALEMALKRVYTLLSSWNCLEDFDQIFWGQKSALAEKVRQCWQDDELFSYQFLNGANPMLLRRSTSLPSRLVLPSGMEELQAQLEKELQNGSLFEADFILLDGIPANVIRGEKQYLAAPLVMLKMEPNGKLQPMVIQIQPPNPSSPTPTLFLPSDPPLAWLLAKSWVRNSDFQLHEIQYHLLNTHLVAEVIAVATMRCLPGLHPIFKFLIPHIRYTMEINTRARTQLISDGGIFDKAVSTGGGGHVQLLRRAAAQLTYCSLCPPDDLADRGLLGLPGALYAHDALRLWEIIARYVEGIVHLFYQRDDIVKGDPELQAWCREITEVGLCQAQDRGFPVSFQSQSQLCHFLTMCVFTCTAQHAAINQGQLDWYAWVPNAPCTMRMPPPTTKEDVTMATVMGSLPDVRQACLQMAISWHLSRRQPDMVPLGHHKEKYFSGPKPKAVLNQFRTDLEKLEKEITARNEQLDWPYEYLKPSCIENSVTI
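Purified human 12hLO (150 nM final) in 25 mM Hepes, 0.01% Triton X-100, pH 7.0 was preincubated 15 min at room temperature with compound. Then 40 uM arachidonic acid was added, 30 min. Hydroperoxide was read by Fe-XO absorbance ratio 573/405 nm.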
IL1B secr inh: inflammasome signaling inhibition, IL-1 beta readout; THP-1 LPS/ATP IL-1B secretion, AlphaLISA, 16 h; stronger effect = lower value; activity change, % at 57.5 µM; actives 4.7% (n = 360,000); AID 743279; in the data active = activity change below about -50%; inconclusive = mostly about -30% to -49%
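Secreted IL-1B measured by AlphaLISA bead assay after 16 h compound exposure of THP-1 cells; compounds (final up to 57.5 uM) added 1 h before LPS (250 ng/mL) and ATP (1.25 mM) stimulation; lower signal means less secretion.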
HT1080 IDH1KD tx: toxicity to HT-1080 IDH1 knockdown cells (counter line); HT-1080 IDH1 knockdown viability, ATP luminescence, 48 h; Potency, µM (series often up to 46.1 µM), without a hit: at the highest dose activity, negative = toxicity, usual class: cytotoxic; actives 2% (n = 360,000);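 note: potency is the fitted concentration of half-maximal effect; 0% = DMSO wells and -100% = cell-free medium wells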
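In this qHTS, HT-1080 cells depleted of IDH1 are exposed for 48 h at 37 °C to compound titrations. Toxicity is scored from CellTiter-Glo luminescence, with DMSO as full viability and medium alone as none.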
TDP1 cell CPT: DT40-hTDP1 cell growth loss with CPT; chicken DT40 Tdp1-/-;hTDP1 cells + 20 nM CPT, ATP luminescence, 48 h; actives 12% (n = 420,000); Potency, µM (doses to about 46.2 µM), inactives show at the top dose activity change, negative = growth inhibition, actives largely listed as inhibitors; AID 686979; note: potency is the fitted concentration of half-maximal effect; nearly all actives have a fitted effect of over 55% in size
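Chicken DT40 Tdp1-/- cells complemented with human TDP1, 400 cells/well, exposed to compounds plus 20 nM camptothecin for at least 48 h at 37 C; viability read as ATP content by CellTiter-Glo luminescence.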
Starred values were filed as active, the others as inactive; ? = inconclusive; nt = no result shown; [ ] = dose if it differs, or a comment. Unless noted, calls come from the whole dose curve; as a rule, active = well fitted curve in the direction sought with a large enough effect; inconclusive = small, poorly fitted or top-dose-only effect, or another doubt; inactive = no such curve, though single readings can be large; an effect the other way counts as inactive or inconclusive. Unless noted, % is set by controls: 0 for no effect and ±100 for the full control effect.

SMILES	HT1080NT lethal	DT40 TDP1 no CPT	ALOX12 inh	IL1B secr inh	HT1080 IDH1KD tx	TDP1 cell CPT
Cc1ccc(S(=O)(=O)NCC(Nc2cccc(Cl)c2)c2ccccc2)cc1 (stereo not drawn)	nt	?	?	nt	nt	18µM*
COc1ccc2[nH]cc(CCNc3ncncc3-c3ccccc3C)c2c1	nt	?	-17%	nt	nt	?
COc1ccc(Oc2coc3cc(OC(=O)c4cc(OC)c(OC)c(OC)c4)ccc3c2=O)cc1	nt	nt	-34%	nt	nt	nt
CCc1nn2c(=O)cc(COC(=O)c3ccc(NC(=O)C4CCCCC4)cc3)nc2s1	nt	18µM*	-24%	nt	nt	?
CS(=O)(=O)N1CCC(C2CCN(C(=O)Cc3ccc(F)cc3)C2)CC1 (stereo not drawn)	nt	nt	26%	nt	nt	nt
Cc1cccc(Nc2nc(C)c(C(=O)Nc3ccccc3)s2)c1	nt	nt	13µM*	nt	nt	nt
CC(C)Cn1cnc2cccnc21	nt	nt	15%[176 µM]	nt	nt	nt
C[C@@H]1COC(=O)[C@H](NC(=O)OCC2c3ccccc3-c3ccccc32)C/C=C\C[C@@H](CC(=O)N(CCO)Cc2ccccc2)C(=O)N1	9%	15µM*	nt	3	10%	9.2µM*
O=C(Cc1cccs1)N(Cc1cccs1)C1(C(=O)NC2CCCCC2)CCCCC1	4%	16µM*	1%	-52*	0%	26µM*
CC(CN)(c1ccccn1)N1CCCC1 (stereo not drawn)	nt	nt	74%[176 µM]	nt	nt	nt
COc1ccc(-c2oc3c(OC)c(OC)c(OC)c(O)c3c(=O)c2OC)cc1OC	-10%	21µM*	33%	34	-12%	?
COc1cc(CNC(=O)C2CCCCN2S(=O)(=O)c2ccc(F)cc2)cc(OC)c1OC (stereo not drawn)	nt	12µM*	1%	nt	nt	?
O=C1CN(C(=O)Nc2ccccc2Cl)C(c2ccccc2)c2c(sc3c2CCCC3)N1 (stereo not drawn)	nt	?	-11%	nt	nt	23µM*
Cc1cccc(C)c1OCc1cc(C(=O)N(C)Cc2cc(C3CC3)n[nH]2)no1	-2%	?	6%	0	-2%	?
CC1=NN(S(=O)(=O)c2ccc(Cl)cc2Cl)C(=O)c2ccccc2O1	-18%	16µM*	-7%	6	-3%	16µM*
COC(=O)[C@@]1(Cc2ccc(OC)cc2)[C@@H]2C(=CC(=O)[C@H]2CC(=O)C(=O)N2CCCC2)CN1C(=O)c1ccccc1	?	16µM*	nt	-76*	21µM*	?
CCCN(CCC)c1ccc(C2N=C(N)Nc3nc4ccccc4n32)cc1 (stereo not drawn)	nt	16µM*	?	nt	nt	23µM*
O=C(Nc1nccs1)c1nc[nH]c1C(=O)NCc1ccccc1	?	0%	7%	-14	0.82µM*	12%
c1cncc(-c2nc(N3CCC3)c3ccccc3n2)c1	nt	nt	-2%	nt	nt	nt
Cn1cc(C(=O)N2CCCC(Nc3ccc(F)cc3)C2)c2ccccc21 (stereo not drawn)	-1%	?	-1%	16	-3%	?
COc1ccc(C(=O)N2CCCc3ccccc32)cc1OC	17%	-22%	0%	51	8%	-6%
O=C(N/N=C/Cc1ccccc1)C1CC1	nt	nt	18%	nt	nt	nt
Clc1cccc(-c2ccc(CN3CCN(C4CCNC4)CC3)o2)c1 (stereo not drawn)	nt	nt	14%	nt	nt	nt
CC1(C)CC(=O)c2c(O)cc(OCC(=O)Nc3ccc(S(N)(=O)=O)cc3)cc2O1	-6%	?	?	-4	3%	-29%
CCC(NC(=O)c1ccc[n+]([O-])c1)c1ccc(C)cc1 (stereo not drawn)	nt	nt	-5%	nt	nt	nt
SMILES	HT1080NT lethal	DT40 TDP1 no CPT	ALOX12 inh	IL1B secr inh	HT1080 IDH1KD tx	TDP1 cell CPT
COc1ccc(NC(=O)COC(=O)c2nn(C)c(=O)c3ccccc23)cc1	nt	nt	5%	nt	nt	nt
Cc1ccc(-c2nc3ccc([N+](=O)[O-])cc3[nH]2)cc1	7%	21µM*	?	-15	20%	?
Cc1ccc(-c2ccc(CCC(=O)N[C@@H]3CCOC[C@H]3OCC(=O)O)o2)cc1	nt	nt	4%	nt	nt	nt
C=C1CCC[C@]2(C)C[C@H]3OC(=O)C(CN4CCCCC4CO)[C@H]3CC12 (stereo partly drawn)	?	12µM*	0%	nt	?	4.6µM*
Nc1cccc(-c2nc3ccccc3[nH]2)c1	4%	?	26%	2	0%	?
COCCSc1ccccc1C(=O)Nc1ccc([N+](=O)[O-])cc1OC	0%	23µM*	-27%	-2	-2%	?
O=C(CC1CC2CCC1C2)Nc1nc(-c2ccccn2)cs1 (stereo not drawn)	-2%	6.5µM*	-20%	91	-26%	?
Cc1ccc(C(=O)NN2CC(C(=O)OCC(=O)c3ccccc3)CC2=O)cc1 (stereo not drawn)	nt	nt	-28%	nt	nt	nt
Fc1cc(F)cc(-c2noc3ncnc(Nc4ccc(-c5ccno5)cc4)c23)c1	nt	nt	6%	nt	nt	nt
CCN1CCCC1CNCC1CCCCC1 (stereo not drawn)	nt	nt	-7%	nt	nt	nt
CCOC(=O)N1CCN(C(=O)CSCc2ccc(Br)cc2)CC1	0%	?	-4%	-60*	-4%	-23%
CCNC(=O)C1(C)CCCN(C(=O)c2cc(C)n(C(C)(C)C)n2)C1 (stereo not drawn)	17%	-25%	-11%	22	?	7.3µM*
O=C(N/N=C/c1ccc(O)c(O)c1)c1cccc(S(=O)(=O)N2CCCC2)c1	1%	?	?	6	-17%	-24%
Cc1cc(NC(=O)c2cccc(S(=O)(=O)N(C)C)c2)n(-c2ccccn2)n1	0%	23µM*	4%	-9	-10%	15µM*
COC(=O)c1ccc2c(c1)N(Cc1nc(-c3ccc(Cl)cc3)oc1C)C(=O)C1CCCN21 (stereo not drawn)	-5%	?	?	20	-22%	21µM*
CCc1cc(C2CCCN2C(=O)c2cccs2)on1 (stereo not drawn)	nt	nt	45%	nt	nt	nt
COc1cc2c(c(OCC(=O)NC(C)C)c1)C(=O)O[C@@H](C)CCCC(=O)CCCCC2	-3%	?	445%	?	-3%	?
